PubChem BioAssay (EPA / NIEHS)
Active and inactive are the calls of the source. Rule for the calls: active = hit-call score of the fitted dose curve at least 0.9, where 1 is the maximum; inactive = score below 0.9.

Columns and labels:
Settings in all cases: mRNA level, 48 h; actives raise or lower the signal
[1] = read-out: Glutamate-cysteine ligase regulatory (GCLM), GCLM (gene 2730); experiment: LTEA_HepaRG_GCLM: Life Technologies and Expression Analysis (LTEA) Assay for Glutamate-cysteine ligase regulatory (GCLM) using HepaRG (AID 2283500)
Summary of the method: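 GCLM expression quantified by qRT-PCR, normalized to three housekeeping genes, after 48 h chemical treatment of HepaRG cells in duplicate at 8 concentrations (top 100 uM, half-log steps, 0.5% DMSO). Changes fitted both directions against vehicle.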

[2] = read-out: Heat shock 70 kDa protein 1 (HSPA1A), gene 3303; experiment: LTEA_HepaRG_HSPA1A: Life Technologies and Expression Analysis (LTEA) Assay for Heat shock 70 kDa protein 1 (HSPA1A) using HepaRG (AID 2283502)
Summary of the method: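 HSPA1A expression measured by qRT-PCR with ACTB/GAPDH/POLR2A normalization; curves fitted in both directions relative to DMSO vehicle. Exposure: 48 h in HepaRG cells, duplicate 8-point half-log series from 100 uM, 0.5% DMSO, serum-free induction medium.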

[3] = read-out: Hypoxia-inducible factor 1-alpha (Homo sapiens) (UniProt Q16665); experiment: LTEA_HepaRG_HIF1A: Life Technologies and Expression Analysis (LTEA) Assay for Hypoxia-inducible factor 1 (HIF1A) Trancription factor using HepaRG (AID 2283503)
Summary of the method: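 HIF1A transcript level read by qRT-PCR (ACTB, GAPDH, POLR2A normalization) after 48 h chemical exposure of HepaRG cultures. Eight half-log concentrations, top 100 uM, 0.5% DMSO vehicle, duplicates; bidirectional curve fit against DMSO baseline.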

[4] = read-out: 3-Hydroxy-3-Methylglutaryl-CoA Synthase 2 (HMGCS2), HMGCS2 (gene 3158); experiment: LTEA_HepaRG_HMGCS2: Life Technologies and Expression Analysis (LTEA) Assay for 3-Hydroxy-3-Methylglutaryl-CoA Synthase 2 (HMGCS2) using HepaRG (AID 2283504)
Summary of the method: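 This steatosis marker was read as HMGCS2 mRNA change in HepaRG cells treated 48 h with up to 100 uM chemical. Normalisation used housekeeping genes; activity in either direction was fitted relative to 0.5% DMSO vehicle.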

HGF (gene 3082) = experiment: LTEA_HepaRG_HGF: Life Technologies and Expression Analysis (LTEA) Assay for Hepatocyte Growth Facto (HGF) using HepaRG (AID 2283505)
Summary of the method: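 Using HepaRG monolayers kept in 0.5% DMSO, chemicals were tested in duplicate over eight half-log concentrations from 100 uM for 48 h. Endpoint: HGF mRNA change relative to DMSO, normalized to ACTB/GAPDH/POLR2A.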

[5] = read-out: Insulin Like Growth Factor 1 (IGF1), IGF1 (gene 3479); experiment: LTEA_HepaRG_IGF1: Life Technologies and Expression Analysis (LTEA) Assay for Insulin Like Growth Factor 1 (IGF1) using HepaRG (AID 2283506)
Summary of the method: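 Expression measured by TaqMan qRT-PCR on a Fluidigm array, with three housekeeping genes for normalisation, after 48 h treatment of HepaRG cells. Top concentration 100 uM with half-log steps, 0.5% DMSO vehicle, bidirectional fit.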

[6] = read-out: Intercellular Adhesion Molecule 1 (ICAM1), ICAM1 (gene 3383); experiment: LTEA_HepaRG_ICAM1: Life Technologies and Expression Analysis (LTEA) Assay for Intercellular Adhesion Molecule 1 (ICAM1) using HepaRG (AID 2283507)
Summary of the method: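 Using the human liver line HepaRG, compounds are tested in duplicate over 48 h at concentrations up to 100 uM. Expression is determined by TaqMan qRT-PCR, normalized to endogenous controls, and analysed relative to 0.5% DMSO vehicle.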

[7] = read-out: Insulin-like growth factor-binding protein 1 (IGFBP1), IGFBP1 (gene 3484); experiment: LTEA_HepaRG_IGFBP1: Life Technologies and Expression Analysis (LTEA) Assay for Insulin-like growth factor-binding protein 1 (IGFBP1) using HepaRG (AID 2283508)
Summary of the method: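 HepaRG, 48 h, 8 conc. (max 100 uM, half-log), duplicates, 0.5% DMSO. Readout: TaqMan qRT-PCR, ACTB/GAPDH/POLR2A normalisation. Fit: bidirectional vs DMSO.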

[8] = read-out: Interleukin 6 (IL6), IL6 (gene 3569); experiment: LTEA_HepaRG_IL6: Life Technologies and Expression Analysis (LTEA) Assay for Interleukin 6 (IL6) using HepaRG (AID 2283509)
Summary of the method: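 Transcript levels, normalized to three housekeeping genes, were quantified by qRT-PCR after 48 h chemical treatment of HepaRG cells. Eight-point half-log series from 100 uM in 0.5% DMSO, duplicates. Fitted both directions against DMSO baseline.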

[9] = read-out: Glutathione S-transferase M3 (GSTM3), GSTM3 (gene 2947); experiment: LTEA_HepaRG_GSTM3: Life Technologies and Expression Analysis (LTEA) Assay for Glutathione S-transferase M3 (GSTM3) using HepaRG (AID 2283501)
Summary of the method: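 Expression of GSTM3 is determined by qRT-PCR in human liver HepaRG cells treated 48 h with an 8-point half-log range from 100 uM in 0.5% DMSO.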

Sequence of Hypoxia-inducible factor 1-alpha (Homo sapiens) (Q16665 whole entry, looked up): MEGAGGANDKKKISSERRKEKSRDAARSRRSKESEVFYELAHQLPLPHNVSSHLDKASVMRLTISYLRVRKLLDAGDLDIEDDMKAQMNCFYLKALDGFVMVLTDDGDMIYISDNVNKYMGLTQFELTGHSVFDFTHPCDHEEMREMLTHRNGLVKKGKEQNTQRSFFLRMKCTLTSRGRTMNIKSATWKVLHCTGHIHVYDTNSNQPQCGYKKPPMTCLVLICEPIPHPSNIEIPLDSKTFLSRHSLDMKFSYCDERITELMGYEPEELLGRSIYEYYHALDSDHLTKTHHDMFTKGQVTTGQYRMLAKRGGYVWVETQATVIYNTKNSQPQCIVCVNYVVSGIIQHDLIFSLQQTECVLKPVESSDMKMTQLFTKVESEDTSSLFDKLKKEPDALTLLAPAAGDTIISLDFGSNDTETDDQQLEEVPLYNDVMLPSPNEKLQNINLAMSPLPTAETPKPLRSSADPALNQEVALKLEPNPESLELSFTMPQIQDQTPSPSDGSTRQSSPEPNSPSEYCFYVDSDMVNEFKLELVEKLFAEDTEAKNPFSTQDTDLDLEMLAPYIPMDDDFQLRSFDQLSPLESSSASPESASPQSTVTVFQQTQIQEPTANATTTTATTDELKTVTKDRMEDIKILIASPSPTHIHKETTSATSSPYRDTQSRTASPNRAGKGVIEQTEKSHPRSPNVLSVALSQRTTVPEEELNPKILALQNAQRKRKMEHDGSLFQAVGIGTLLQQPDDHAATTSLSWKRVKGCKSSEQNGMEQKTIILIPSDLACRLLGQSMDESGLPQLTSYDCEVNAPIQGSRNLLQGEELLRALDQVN

In the case of `CN(C)c1ccccc1`, the outcome [1] is reported as “inactive”, the outcome [2] is reported as “inactive” and the outcome [3] is reported as “inactive”. The outcome [4] was “inactive”, the outcome (HGF (gene 3082)) was “inactive” and the outcome [5] was “inactive”. The outcome [6] was “inactive”, the outcome [7] was “inactive” and the outcome [8] was “inactive”.

For `OCCCBr`, the outcome [1] was “inactive”, the outcome [9] was “inactive” and the outcome [3] was “inactive”. For the same compound, the outcome [4] was “inactive”, the outcome (HGF (gene 3082)) was “inactive” and the outcome [5] was “inactive”. The outcome [6] was “inactive”, the outcome [7] was “inactive” and the outcome [8] was “inactive”.

With `Cc1ccc(N=C=O)cc1N=C=O` the outcome [1] was “inactive”, the AC50 [2] was 30.4 µM (active) and the outcome [3] was “inactive”. The AC50 [4] was 68.7 µM (active), the outcome (HGF (gene 3082)) was “inactive” and the outcome [5] was “inactive”. For the same compound, the AC50 [6] was 24 µM (active), the AC50 [7] was 29.4 µM (active) and the AC50 [8] was 73.5 µM (active).

For `O=C(Oc1ccc(Br)cc1)N1CCN2CCC1CC2`, the outcome [1] was “inactive”, the outcome [2] was “inactive” and the outcome [3] was “inactive”. The outcome [4] was “inactive”, the outcome (HGF (gene 3082)) was “inactive” and the outcome [5] was “inactive”. For the same compound, the outcome [6] was “inactive”, the outcome [7] was “inactive” and the outcome [8] was “inactive”.

With `Cn1cc(-c2ccccc2)c(=O)c(-c2cccc(C(F)(F)F)c2)c1` the outcome [1] was “inactive”, the AC50 [2] was 16.3 µM (active) and the outcome [3] was “inactive”. The outcome [4] was “inactive”, the outcome (HGF (gene 3082)) was “inactive” and the outcome [5] was “inactive”. For the same compound, the outcome [6] was “inactive”, the AC50 [7] was 50 µM (active) and the outcome [8] was “inactive”.

For `[Cl-].[Cl-].[Hg+2]`, the outcome [1] was “inactive”, the outcome [9] was “inactive” and the outcome [3] was “inactive”. The outcome [4] was “inactive”, the outcome (HGF (gene 3082)) was “inactive” and the outcome [5] was “inactive”. The outcome [6] was “inactive”, the outcome [7] was “inactive” and the outcome [8] was “inactive”.

With `O=[N+]([O-])C(Br)(CO)CO` the outcome [1] was “inactive”, the outcome [2] was “inactive” and the outcome [3] was “inactive”. The outcome [4] was “inactive”, the outcome (HGF (gene 3082)) was “inactive” and the outcome [5] was “inactive”. The outcome [6] was “inactive”, the outcome [7] was “inactive” and the outcome [8] was “inactive”.

`CCN(CC)CCO` was tested, and the outcome [1] was “inactive”, the outcome [9] was “inactive” and the outcome [3] was “inactive”. For the same compound, the outcome [4] was “inactive”, the outcome (HGF (gene 3082)) was “inactive” and the outcome [5] was “inactive”. The outcome [6] was “inactive”, the outcome [7] was “inactive” and the outcome [8] was “inactive”.

`COC(=O)Nc1nc2ccccc2[nH]1` was tested, and the outcome [1] was “inactive”, the outcome [9] was “inactive” and the outcome [3] was “inactive”. The outcome [4] was “inactive”, the outcome (HGF (gene 3082)) was “inactive” and the outcome [5] was “inactive”. The outcome [6] was “inactive”, the outcome [7] was “inactive” and the outcome [8] was “inactive”.

For `C[N+](C)(C)CC1CO1` (centres undefined), the outcome [1] was “inactive”, the outcome [9] was “inactive” and the outcome [3] was “inactive”. The outcome [4] was “inactive”, the outcome (HGF (gene 3082)) was “inactive” and the outcome [5] was “inactive”. The outcome [6] was “inactive”, the outcome [7] was “inactive” and the outcome [8] was “inactive”.

For `C[C@]12C=CC3=C4CCC(=O)C=C4CC[C@H]3[C@@H]1CC[C@@H]2O`, the AC50 [1] was 79 µM (active), the outcome [9] was “inactive” and the outcome [3] was “inactive”. For the same compound, the outcome [4] was “inactive”, the outcome (HGF (gene 3082)) was “inactive” and the AC50 [5] was 55.6 µM (active). For the same compound, the outcome [6] was “inactive”, the outcome [7] was “inactive” and the AC50 [8] was 9.92 µM (active).

In the case of `CCNS(=O)(=O)C(F)(F)C(F)(F)C(F)(F)C(F)(F)C(F)(F)C(F)(F)C(F)(F)C(F)(F)F`, the outcome [1] is reported as “inactive”, the outcome [9] is reported as “inactive” and the outcome [3] is reported as “inactive”. The outcome [4] was “inactive”, the outcome (HGF (gene 3082)) was “inactive” and the AC50 [5] was 48.2 µM (active). For the same compound, the outcome [6] was “inactive”, the outcome [7] was “inactive” and the outcome [8] was “inactive”.

`O=C(O)C1C2CCC(O2)C1C(=O)O` (centres undefined) was tested, and the outcome [1] was “inactive”, the outcome [9] was “inactive” and the AC50 [4] was 72.6 µM (active). The outcome (HGF (gene 3082)) was “inactive”, the AC50 [5] was 73.6 µM (active) and the outcome [6] was “inactive”. The AC50 [7] was 93.3 µM (active) and the AC50 [8] was 16.5 µM (active).

With `Clc1ccc(C(c2ccc(Cl)cc2)C(Cl)Cl)cc1` the outcome [1] was “inactive”, the outcome [2] was “inactive” and the outcome [3] was “inactive”. For the same compound, the outcome [4] was “inactive”, the outcome (HGF (gene 3082)) was “inactive” and the outcome [5] was “inactive”. The outcome [6] was “inactive”, the outcome [7] was “inactive” and the outcome [8] was “inactive”.

`CCCCC(CC)COC(=O)c1ccc(C(=O)OCC(CC)CCCC)c(C(=O)OCC(CC)CCCC)c1` (centres undefined) was tested, and the outcome [1] was “inactive”, the outcome [2] was “inactive” and the outcome [3] was “inactive”. For the same compound, the outcome [4] was “inactive”, the outcome (HGF (gene 3082)) was “inactive” and the outcome [5] was “inactive”. For the same compound, the outcome [6] was “inactive”, the outcome [7] was “inactive” and the outcome [8] was “inactive”.

For `[As]#[In]`, the outcome [1] was “inactive”, the outcome [2] was “inactive” and the outcome [3] was “inactive”. The outcome [4] was “inactive”, the outcome (HGF (gene 3082)) was “inactive” and the outcome [5] was “inactive”. For the same compound, the outcome [6] was “inactive”, the outcome [7] was “inactive” and the outcome [8] was “inactive”.

With `Oc1ccc2ccc3cccc4ccc1c2c34` the outcome [1] was “inactive”, the outcome [3] was “inactive” and the outcome [4] was “inactive”. The outcome (HGF (gene 3082)) was “inactive”, the outcome [5] was “inactive” and the outcome [6] was “inactive”. For the same compound, the outcome [7] was “inactive” and the outcome [8] was “inactive”.

With `c1ccc(C2CO2)cc1` (centres undefined) the outcome [1] was “inactive”, the outcome [3] was “inactive” and the outcome [4] was “inactive”. For the same compound, the outcome (HGF (gene 3082)) was “inactive”, the outcome [5] was “inactive” and the outcome [6] was “inactive”. The outcome [7] was “inactive” and the outcome [8] was “inactive”.

With `CC(C)(C)OOC(C)(C)CCC(C)(C)OOC(C)(C)C` the outcome [1] was “inactive”, the outcome [3] was “inactive” and the outcome [4] was “inactive”. The outcome (HGF (gene 3082)) was “inactive”, the outcome [5] was “inactive” and the outcome [6] was “inactive”. For the same compound, the outcome [7] was “inactive” and the outcome [8] was “inactive”.

`Nc1ccc(Oc2ccc(N)cc2)cc1` was tested, and the outcome [1] was “inactive”, the outcome [2] was “inactive” and the outcome [3] was “inactive”. For the same compound, the outcome [4] was “inactive”, the outcome (HGF (gene 3082)) was “inactive” and the outcome [5] was “inactive”. The outcome [6] was “inactive”, the outcome [7] was “inactive” and the outcome [8] was “inactive”.

For `Nc1ccc(Cc2ccc(N)cc2)cc1`, the outcome [1] was “inactive”, the outcome [3] was “inactive” and the outcome [4] was “inactive”. For the same compound, the outcome (HGF (gene 3082)) was “inactive”, the outcome [5] was “inactive” and the outcome [6] was “inactive”. For the same compound, the outcome [7] was “inactive” and the outcome [8] was “inactive”.
